For 24 sequences, sensor-assay potency score (higher = more potent) results are on record in the OligoGym collection.
Further: reference of the scale not given here.

For one test, the target named is CTHRC1. Nature of the test: pooled miR-30 sensor sort-seq; sequence = guide strand. Conditions: shRNA.
For the sequence TTGAATGTGAAATACCAACGCT, the sensor-assay potency score (higher = more potent) is -0.453.
TAAATTATAGCTTCAATGGGAA showed a sensor-assay potency score (higher = more potent) of -0.0923.
The sequence TTAGAGCACTATTTGAACGCAT came in with a sensor-assay potency score (higher = more potent) of -0.079.
Same read-out and setting: for ATAAATTATAGCTTCAATGGGA the value was 0.0197; for TAATTCAATGAACTCCATGAAC, -1.24.
Same read-out and setting: for TAGAGCACTATTTGAACGCATC the value was -1.21.
Consider TCTTTGTAAATGTACACTCCGC, for which the sensor-assay potency score (higher = more potent) is -0.893.
Still for that read-out and setting: for ATGAACTCCATGAACACTGCTT the value was 0.166.
Same read-out and setting: with TTTGTAAATGTACACTCCGCAA the figure was -1.33; with TAGCAACATCCACTAATCCAGC, -1.03.

The next test has as its target CTLA4. Described as above. As to conditions: shRNA.
As for TTTCTTTAGCATTTTGCTCAAA, the sensor-assay potency score (higher = more potent) is -0.998.
Consider TTTTCTTTAGCAATTACATAAA, for which the sensor-assay potency score (higher = more potent) is -1.29.
Turning to TTCACTTGATTTCCACTGGAGG, the sensor-assay potency score (higher = more potent) is -0.709.
On the same count and under the same terms, with TTTAGCAATTACATAAATCTGG the figure was 0.216; with TTGCTTTGCAGAAGACAGGGAT, 0.337; with TACATGAGCTCCACCTTGCAGA, -0.733.
Same read-out and setting: for TCAATTACATAAATCTGGGTTC the value was -0.428; for TTGCTTTTCACATTCTGGCTCT, 0.296.
On the same count and under the same terms, with TACTCACACACAAAGCTGGCGA the figure was 0.197; with TAGCAATTACATAAATCTGGGT, -0.226; with TCATCTAGGAAGGTCAACTCAT, -0.426.
Turning to TTGCTCAAAGAAACAGCTGTGA, the sensor-assay potency score (higher = more potent) was -0.0499.
Still for that read-out and setting: with TTTCACATTCTGGCTCTGTTGG the figure was -0.615; with TTTTCTTTAGCATTTTGCTCAA, -0.539.
